We go through 35 compounds from PubChem BioAssay.

The structures appear in SMILES notation. Values without a mark were called inactive.

This assay in a line: optical density shifts of acrAB sulA E. coli – strain DRC41, OD650, 48 h, E. coli filamentation inducer project, primary screen (AID 1152).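 Note: E. coli MC1000 strain DRC41 lacking acrAB efflux pump and sulA.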 The settings on record: higher = more signal, called active from +8 up or from −8 down.
`COC(=O)C1(Cc2ccccc2)C=C2C(=C(C(C)C)C(=O)C2C)CN1` (stereo not given): the z-score was -1.72.
Regarding `Cc1c(NC(=O)/C(C#N)=C/C=C/c2ccccc2[N+](=O)[O-])c(=O)n(-c2ccccc2)n1C`, the z-score was 0.56.
As for `[N-]=[N+]=NCc1ccccc1C[C@@]1(C(=O)NCCN2CCOCC2)N=C(c2ccc(OCCCO)cc2)O[C@@H]1c1ccccc1N=[N+]=[N-]`, the figure is -0.337; as for `C[n+]1ccc(CCCO)cc1`, -0.885; as for `CN1C(=O)C2C=CC(C(O)c3c(F)cccc3Cl)N(Nc3ccccc3)C2C1=O` (stereo not given), -1.32.
Regarding `C=C[C@@H](C)[C@H](OC(=O)Nc1ccc(SC)cc1)c1ccc(OCCO)cc1`, the z-score is -0.605.
As for `CC(C)C(O)C1C=CC2C(=O)N(C)C(=O)C2N1N(c1ccccc1)c1ccccc1` (stereo not given), the figure is -0.573.
`O=C1c2ccccc2[C@](Cc2ccccc2I)(C(=O)NCc2ccccc2)[C@H](c2ccc(CO)cc2)N1C1CCCCC1`: the z-score was 1.28.
As for `CC(=O)n1cc(C(O)C2C=CC3C(=O)N(Cc4ccccc4)C(=O)C3N2n2cnnc2)c2ccccc21` (stereo not given), the figure is -1.32; as for `COc1cc2c(cc1OC)CN(C(=O)[C@H]1[C@@H]3C(=O)O[C@@H](c4ccccc4)[C@@H](c4ccccc4)N3[C@@H](c3ccc(OCCO)cc3)[C@]13C(=O)Nc1ccc(C#CC4(O)CCCCCC4)cc13)CC2`, 1.9.
As for `O=c1cccc(-c2ccc(C(F)(F)F)cc2)o1`, the figure is -1.06; as for `COc1ccc(C(O)C2C=CC3C(=O)N(Cc4ccccc4)C(=O)C3N2n2cnnc2)c2ccccc12` (stereo not given), -0.855.
`CC(C)(C)OC(=O)CC[C@]1(C(=O)NCCN2CCOCC2)N=C(c2ccc(OCCCO)cc2)O[C@H]1c1ccccc1N=[N+]=[N-]`: the z-score is -0.105.
In the case of `C=CC[C@H](OC(=O)Nc1ccc(OC)cc1)c1ccc(O)c2ccccc12` it was -0.326; in that of `COC(=O)[C@@]1(Cc2ccc(OC)cc2)[C@H]2c3cc(C(=O)N4CCCC4)n(CCc4cc5ccccc5[nH]4)c3C[C@H]2CN1C(=O)c1ccccc1`, -1.31.
As for `COc1ccc(CCNC(=O)[C@@]2(Sc3ccc(C)cc3)CC(=O)N(Cc3cc(C(F)(F)F)cc(C(F)(F)F)c3)[C@@H]2c2ccc(CO)cc2I)cc1`, the figure is 0.0818; as for `COc1ccc(C(O)C2C=CC3C(=O)N(C)C(=O)C3N2N2CCCCC2)cc1` (stereo not given), -0.625.
As for `COc1ccc([Si](C)(C)[C@@H]2[C@@H](CC(=O)N3CCC[C@H]3CO)O[C@]3(C(=O)N(Cc4ccc(N5C(=O)c6cccc7cccc5c67)cc4)c4ccccc43)[C@H]2C)cc1`, the figure is 1.13.
As for `O=C1c2ccccc2[C@@]2(Cc3ccccc3N(C3CC3)C2=O)[C@H](c2ccc(CO)cc2)N1C1CCCCC1`, the z-score was -0.301.
In the case of `CCOC(=O)C1=CC[C@@H](c2cc(Cl)ccc2Cl)N(S(=O)(=O)c2ccc(C)cc2)[C@H]1c1ccc(OC)cc1` it was -0.718; in that of `CC=CC(O)C1C=CC2C(=O)N(C)C(=O)C2N1N1CCCCC1` (stereo not given), -1.81; in that of `C=C(C(=O)CC[C@H](OC(C)=O)c1cccc(OCCO)c1)C(C)C`, 0.667.
As for `CC(C)C(=C=CC[C@H](O)c1ccc(OCCO)cc1)C[C@H](O)c1cc(Cl)cc(Cl)c1O`, the figure is 0.049; as for `COc1ccc(C#Cc2ccc3c(c2)[C@]2(C(=O)N3)[C@H](C(=O)N3CCc4cc(OC)c(OC)cc4C3)[C@H]3C(=O)O[C@H](c4ccccc4)[C@H](c4ccccc4)N3[C@@H]2c2ccc(O)cc2)cc1`, -0.658.
As for `CN1C(=O)[C@@]2(CCS(=O)(=O)c3ccccc3)N=C(c3ccc(OCCCO)cc3)O[C@H]2c2ccccc21`, the figure is 0.583; as for `CC[C@H]1C2=C3C(CC[C@H]4C(OCc5ccc(F)cc5C(F)(F)F)OC[C@](C)([C@@H]34)N(C(=O)OC(C)(C)C)C2)C2COC(=O)OCC21` (stereo not given in full), -2.17; as for `Cc1ccc(S[C@]2(C(=O)NCc3ccccc3)CC(=O)N(C(C)C)[C@@H]2c2ccc(CO)cc2I)cc1`, 0.0841.
Regarding `Cc1ccc(C(C)CC(O)C2C=CC3C(=O)N(c4ccccc4)C(=O)C3N2Nc2ccc(C(C)C)cc2)o1` (stereo not given), the z-score is -1.84.
Regarding `COCCOC(=O)N1C(=O)[C@@]2(c3cc(C#Cc4ccc(OC)cc4)ccc31)[C@H](C(=O)NC[C@H](O)c1ccccc1)[C@H]1C(=O)O[C@H](c3ccccc3)[C@H](c3ccccc3)N1[C@@H]2c1ccc(O)cc1`, the z-score is -0.16.
Turning to `COCCOC(=O)N1C(=O)[C@@]2(c3cc(C#CC4(O)CCCCCC4)ccc31)[C@H](C(N)=O)[C@H]1C(=O)O[C@H](c3ccccc3)[C@H](c3ccccc3)N1[C@@H]2c1ccc(O)cc1`, the z-score is -0.342.
As for `CC1CC/C=C\[C@H]2OC34C=CCN(C(C)C)C(=O)[C@H]3N(CCCCCO)C(=O)[C@@H]4C2C(=O)O1` (stereo not given in full), the figure is 0.881; as for `CCOC(=O)C1=CC[C@@H](c2ccccc2)N(S(=O)(=O)c2ccc(C)cc2)C1`, -1.46.
In the case of `CCN(CC)c1ccc(N2CC=CC34O[C@@H]5/C=C\CCC(C)OC(=O)C5[C@H]3C(=O)N(CCO)[C@@H]4C2=O)cc1` (stereo not given in full) it was -0.244; in that of `C=CCOC(=O)[C@H]1[C@@H]2C(=O)O[C@@H](c3ccccc3)[C@@H](c3ccccc3)N2[C@@H](c2ccc(OCCOC(=O)[C@H]3C[C@H]4C(=O)N[C@@H](CCCC[N+](C)(C)C)C(=O)N4[C@H]3c3cccc(OCCO)c3)cc2)[C@]12C(=O)Nc1ccc(I)cc12`, 0.039; in that of `O=C1C[C@@](C(=O)NCC(F)(F)F)(c2ccc([N+](=O)[O-])cc2)[C@@H](c2ccc(CO)cc2)N1C1CCCCC1`, -0.0786.
